The record followed here is PubChem BioAssay (NCI).

Some test systems named below: NCI-H23 lung; NCI-H226 lung; NCI-H322M lung; HOP-62 NSCLC; NCI-H460 lung; HOP-92 NSCLC; NCI-H522 lung; A549/ATCC NSCLC; 786-0 renal; COLO 205 colon; DU-145 prostate; K-562 leukemia; MALME-3M melanoma; MDA-MB-231 breast; RXF 393 renal; SF-268 CNS; SF-295 CNS; SF-539 CNS; UACC-257 melanoma; M14 melanoma.
Assay in all cases: NCI-60 one-dose screen, 48 h (100 = growth as untreated, 0 = no growth, -100 = all killed)
Conditions in all cases: 10 µM

The structures appear in SMILES notation. The panel holds about 83,000 compounds, 20% with a hit somewhere; the sample as a whole holds those more often.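 Results are percent growth after 48 hours of single-concentration exposure. 100 means growth as in untreated cells, lower positive values show inhibition; negative values down to -100 show cell death.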 Unmarked numbers belong to inactive results. Calls of active or inactive are those of the source. Rule for the calls: active = growth percent below 10; inactive = the rest.

Consider `CCCCCCCCCCCCCCCCCN`, for which the growth with NCI-H23 lung was 106%; with NCI-H226 lung, 111%; with NCI-H322M lung, 110%; in the test on HOP-62 NSCLC, 87.7%; in the test on NCI-H460 lung, 102%; in the test on HOP-92 NSCLC, 67%. Moreover, the growth is 101% with NCI-H522 lung; 105% with A549/ATCC NSCLC; 105% with 786-0 renal; 99.8% in the test on COLO 205 colon; 114% in the test with DU-145 prostate; 103% with K-562 leukemia. Moreover, the growth in the test with MALME-3M melanoma was 98%; with MDA-MB-231 breast, 93%; with RXF 393 renal, 98.7%; with SF-268 CNS it was 113%; in the test with SF-295 CNS it was 99.1%; with SF-539 CNS, 94.2%. The growth in the test on UACC-257 melanoma was 99.2%; in the test with M14 melanoma, 104%.
Take `CSc1ccc2c(c1)C(N1CCN(C)CC1)Cc1ccccc1S2` (stereo not given): the growth is 56% in the test with NCI-H23 lung; 55.3% in the test on NCI-H226 lung; 29% in the test on NCI-H460 lung; 5.58% (active) in the test on HOP-92 NSCLC; 52.7% in the test with A549/ATCC NSCLC; 53.6% in the test on 786-0 renal. The growth with COLO 205 colon was -75.1% (active); with DU-145 prostate it was 34%; in the test with MALME-3M melanoma it was -46.6% (active); in the test on MDA-MB-231 breast, -11.6% (active); in the test on RXF 393 renal, 25.1%; in the test on SF-268 CNS, 36.7%. Moreover, the growth in the test on SF-295 CNS is 44.1%; in the test with SF-539 CNS, 60.1%; with UACC-257 melanoma it was -61.6% (active).
In the case of `Cc1cc(NCCCN(C)C)c2ccc3c(ccc4c(NCCCN(C)C)cc(C)nc43)c2n1`, the growth is -45.2% (active) in the test with NCI-H23 lung; -56.6% (active) in the test on NCI-H226 lung; -40.7% (active) with NCI-H322M lung; -22.3% (active) in the test on HOP-62 NSCLC; -77.7% (active) in the test on NCI-H460 lung; -51.2% (active) in the test on HOP-92 NSCLC. Further, the growth was -72.8% (active) with NCI-H522 lung; -22.4% (active) in the test on A549/ATCC NSCLC; -35.2% (active) with 786-0 renal; -82.8% (active) with COLO 205 colon; -92.6% (active) in the test on DU-145 prostate; -52.9% (active) in the test with K-562 leukemia. For the same molecule, the growth in the test on MALME-3M melanoma was -89.2% (active); in the test on MDA-MB-231 breast, -77.4% (active); with RXF 393 renal, -83.4% (active); in the test with SF-268 CNS, -86.1% (active); with SF-295 CNS it was -76.2% (active); in the test on SF-539 CNS, -96% (active). The growth is -51.6% (active) in the test with UACC-257 melanoma and -82.9% (active) with M14 melanoma.
For `O=C(/C(=C/c1ccccc1)CBr)c1ccccc1`, the growth is 73.1% in the test with NCI-H23 lung; 93% with NCI-H226 lung; 90.4% with NCI-H322M lung; 109% in the test with HOP-62 NSCLC; 86.4% with NCI-H460 lung; 86.3% in the test with HOP-92 NSCLC. Further, the growth with NCI-H522 lung was 55.8%; in the test on A549/ATCC NSCLC it was 90.1%; with 786-0 renal it was 94.5%; with COLO 205 colon, 92.6%; in the test on DU-145 prostate it was 87.6%; with K-562 leukemia, 9.75% (active). The growth in the test on MALME-3M melanoma was 77.5%; in the test with MDA-MB-231 breast, 58.3%; in the test on RXF 393 renal, 71.7%; in the test with SF-268 CNS, 84.4%; with SF-295 CNS, 95.1%; in the test on SF-539 CNS, 82.7%. Further, the growth was 73.9% in the test on UACC-257 melanoma and 65.8% in the test with M14 melanoma.
